From PubChem BioAssay (Tox21)
Inconclusive results are not listed. The source made the active and inactive calls. The call rests on the fitted dose curve; in most records, active means well fitted cell-killing curve with a large enough effect in the repeat runs; inconclusive means weak or mixed curves, or effect the other way; inactive means flat fitted curve, though single readings scatter.

test: qHTS assay to identify small molecule agonists of the constitutive androstane receptor (CAR) signaling pathway - cell viability counter screen (AID 1224836); conditions: HepG2-CYP2B6-hCAR viability, CellTiter-Fluor, 23 h, PK11195 added to every well; series mostly up to 92.4 µM; further: nearly all actives have a fitted effect of over 45% in size
Text: U.S. Tox21 Program National Center for Advancing Translational Sciences [NCATS] NIH Chemical Genomics Center [NCGC] U.S. Environmental Protection Agency [EPA] National Institutes of Environmental Health Sciences [NIEHS] National Toxicology Program [NTP] U.S. Food and Drug Administration [FDA] Tox21 Assay Overview: The constitutive androstane receptor (CAR) is a nuclear receptor which regulates multiple drug metabolizing enzymes (DMEs) and transporters. Activating CAR will generally increase the transcription and subsequent translation of CYP2B6 and CYP3A4. These two DMEs represent about 50% of the drug metabolizing potential in the body. […] Recently, there have also been studies performed indicating CARs role in energy metabolism and cancer therapy. Therefore, inducing CARs activity could have a potential effect on diabetes and cancer. Identifying environmental toxins and compounds which modulate CAR, through the use of the Tox21 10K compound collection, will be an important step in determining the toxicity and potential therapeutic effects these factors will have on the human body. To differentiate true CAR agonists from cytotoxic substances, the assay is multiplexed with a cell viability assay.
Tox21 Assay Protocol Summary: A double-stable (hCAR and CYP2B6-2.2kb) transfected cell line, derived from human hepatoma (HepG2) cells, was utilized for the duration of the quantitative high-throughput screens. The HepG2-CYP2B6-hCAR cells were dispensed at 2500 cells/4 uL/well in 1536-well white solid bottom plates using a Multidrop Combi. After the assay plates were incubated at 37 C/5% CO2 for 4 hrs, 23 nL of compounds at 15 concentrations (from 5-48 columns) or positive control (from 1 to 4 columns) were transferred to the assay plates using a Pintool station. One uL of PK11195 (final concentration = 0.75 uM) was added, using a Flying Reagent Dispenser, inside each well. After a 23 hr incubation period at 37 C/5% CO2, 1 uL of CellTiter-Fluor reagent was added into each well of the assay plates using a Flying Reagent Dispenser. The fluorescence intensity in the plates was then measured using a ViewLux plate reader.
On the % scale 0 is the no-effect control and ±100 the full control effect.

Structure (SMILES) | outcome | viability change, negative = cytotoxic
CCO[Si](C)(OCC)OCC | inactive | 
CC(C)c1cccc(O)c1 | inactive | 
C[N+](C)(C)CC[N+]1(C)Cc2c(Cl)c(Cl)c(Cl)c(Cl)c2C1 | inactive | 
COC[C@H](c1ccc(C(F)(F)F)cc1)N1CCN(C2(C)CCN(C(=O)c3c(C)ncnc3C)CC2)C[C@H]1C | inactive | 
CC(C)CCOC(=O)CC(C)C | inactive | 
CC(C)(O)Cc1ccccc1 | inactive | 
O=C(O)C(O)[C@H](O)[C@@H](O)[C@H](O)[C@H](O)CO (stereo not given in full) | inactive | 
O=c1[nH]c(=O)n([C@H]2O[C@H](CO)[C@@H](O)[C@@H]2O)cc1/C=C\Br | inactive | 
N#CCN(CC#N)CCN(CC#N)CC#N | inactive | 
CCO[Si](CCCN=C=O)(OCC)OCC | inactive | 
CCC(C)OC(=O)N1CCCCC1CCO (stereo not given) | inactive | 
C=CC(=O)OCCCCCC | inactive | 
CC1(C)OC(=O)Nc2ccc(Br)cc21 | inactive | 
C=CCOc1nc(OCC=C)nc(OCC=C)n1 | inactive | 
Cc1cc(C)c(NC(=O)CN(CC(=O)O)CC(=O)O)c(C)c1Br | inactive | 
C=C(C)[C@@H]1CCC2=CC(=O)C[C@@H](C)[C@]2(C)C1 | inactive | 
C=CCn1c(=O)n([C@@H]2O[C@H](CO)[C@@H](O)[C@H]2O)c2nc(N)[nH]c(=O)c21 | inactive | 
CC(C)[C@H](N)C(=O)OCCOCn1cnc2c(=O)[nH]c(N)nc21 | inactive | 
O=c1[nH]c2ccccc2c(=O)n1CCCl | inactive | 
NC(=S)Nc1cccc2ccccc12 |  | -0.893% [at 8.39 µM] (inactive)

Structure (SMILES) | outcome | viability change, negative = cytotoxic
CC(C)=CC(=O)O | inactive | 
C[C@H](O)C(=O)Nc1c(I)c(C(=O)NC(CO)CO)c(I)c(C(=O)NC(CO)CO)c1I | inactive | 
CNC(=O)c1c(I)c(NC(=O)CCCCC(=O)Nc2c(I)c(C(=O)O)c(I)c(C(=O)NC)c2I)c(I)c(C(=O)O)c1I | inactive | 
NC(N)=NS(=O)(=O)c1ccc(N)cc1 | inactive | 
N[C@@H](CS)C(=O)O | inactive | 
COc1cccc(OC)c1 | inactive | 
FC(F)(F)C(F)(F)C(F)(F)C(F)(F)C(F)(F)C(F)(F)C(F)(F)C(F)(F)C(F)(F)C(F)(F)F |  | 1.23% [at 8.39 µM] (inactive)
CC(=O)O[C@H](CC(=O)[O-])C[N+](C)(C)C | inactive | 
CCCCCOC(=O)Nc1nc(=O)n([C@@H]2O[C@H](C)[C@@H](O)[C@H]2O)cc1F | inactive | 
CC(C)c1cccc(C(C)C)c1N | inactive | 
O=C(O)C1CCC1 | inactive | 
COC(=O)CCCCCCCCC(=O)OC | inactive | 
NS(=O)(=O)c1cc2c(cc1C(F)(F)F)NC(Cc1ccccc1)NS2(=O)=O (stereo not given) | inactive | 
CCCc1ccc(N)cc1 | inactive | 
OC1OC[C@@H](O)[C@H](O)[C@H]1O (stereo not given in full) | inactive | 
c1ccc(SCCSc2ccccc2)cc1 | inactive | 
CCCOc1ccccc1-c1nc2n[nH]nc2c(=O)[nH]1 | inactive | 
CC(C)(C)C(=O)/C=C/c1ccc(Cl)cc1 | inactive | 
CC(C)(C)N(CCO)CCO | inactive | 
CC(=O)NC(Cc1ccccc1)C(=O)O (stereo not given) | inactive | 
